Assay results reported in the supplement of paper PMC3334620.
Whole data set: some 33,000 sequences, median “E-score (-0.5 to 0.5)” near -0.015, cut for the highest 2% near 0.3. Many of the other results were omitted from the sample, so the highest values are more common in it than they were.

The sequences below were run against T1, Abf1 (UniProt P14164) (assay: PBM E-score (8-mer binding enrichment) (E-score (-0.5 to 0.5)); higher = stronger / more preferred TF binding). Conditions: protein concentration: 200 nM; construct: GST-full length.
T1 sequence: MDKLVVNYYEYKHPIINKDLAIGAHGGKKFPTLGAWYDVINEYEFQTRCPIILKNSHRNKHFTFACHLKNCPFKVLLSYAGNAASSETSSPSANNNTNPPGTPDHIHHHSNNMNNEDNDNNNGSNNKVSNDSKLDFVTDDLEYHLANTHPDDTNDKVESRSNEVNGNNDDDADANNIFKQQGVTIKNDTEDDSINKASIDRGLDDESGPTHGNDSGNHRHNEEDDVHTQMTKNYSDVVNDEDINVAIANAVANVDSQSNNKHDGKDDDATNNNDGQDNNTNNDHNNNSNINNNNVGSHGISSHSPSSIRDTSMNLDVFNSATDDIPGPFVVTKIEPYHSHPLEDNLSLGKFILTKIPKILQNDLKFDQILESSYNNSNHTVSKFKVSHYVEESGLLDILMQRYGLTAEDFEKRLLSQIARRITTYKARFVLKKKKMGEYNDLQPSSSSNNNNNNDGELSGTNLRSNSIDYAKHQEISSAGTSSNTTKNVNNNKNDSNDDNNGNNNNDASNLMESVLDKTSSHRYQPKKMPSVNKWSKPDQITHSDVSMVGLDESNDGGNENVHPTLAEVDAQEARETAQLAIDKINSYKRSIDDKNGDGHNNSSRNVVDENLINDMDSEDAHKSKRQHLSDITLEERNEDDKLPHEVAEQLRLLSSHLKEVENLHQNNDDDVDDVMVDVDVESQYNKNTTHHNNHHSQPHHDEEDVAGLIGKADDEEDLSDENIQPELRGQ
Outline: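 PURExpress in vitro transcription/translation supplied GST-tagged yeast transcription factors, either full-length or DNA-binding domain. Applied at about 100-200 nM to universal all-10-mer Agilent arrays double-stranded by primer extension, the bound protein was detected with fluorescent anti-GST. E-scores, modified Wilcoxon-Mann-Whitney statistics, were given by the Universal PBM Analysis Suite to ungapped eight-base words pooled with their reverse complements after masliner normalisation.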

Row | Sequence | PBM E-score
1 | AAGAGAAA | -0.0161
2 | AATCGTCT | 0.269
3 | GAGATGAC | 0.141
4 | ATTTAAAT | 0.189
5 | ATCGTACA | 0.34
6 | TATAAATA | 0.257
7 | ACCGTCAT | 0.362
8 | ACTAAGTG | 0.108
9 | GCGTGATA | 0.353
10 | GGCTTTAC | -0.225
11 | GTTGATGA | 0.283
12 | ATCACTCG | 0.31
13 | CGTGCGAG | 0.137
14 | GTCACGAC | 0.261
15 | AGTGATAG | 0.303
16 | CAAATCAC | 0.19
17 | AAAATCCC | -0.0966
18 | AAAGTGAT | 0.397
19 | GTACGTAA | 0.343
20 | GAACAGCC | -0.195
21 | AGGGTGAT | 0.335
22 | CGGATGAA | 0.211
23 | AAGGCGGC | -0.00603
24 | GTGGTCAA | 0.0649
25 | CTCTCGTC | 0.011
26 | TAAACTCA | -0.0231

Row | Sequence | PBM E-score
27 | ACATACGC | -0.0157
28 | CGACATCA | 0.315
29 | ATCCACAC | -0.103
30 | GCTTCGGA | 0.0157
31 | TGGCTTAA | 0.115
32 | CATCGTGA | 0.135
33 | CCGCGACG | 0.32
34 | ACACGAAA | 0.288
35 | CTACGTGC | -0.0934
36 | AACACTGA | -0.142
37 | CGTCGTGC | 0.315
38 | GATACGGA | 0.279
39 | GGTACAGA | 0.00644
40 | AGCACTTG | -0.314
41 | GGTCGTAA | 0.104
42 | CCACGGCG | 0.142
43 | CCGCATTC | 0.00443
44 | CAACGTTC | -0.145
45 | AAAGGGTA | -0.0845
46 | GATCGACC | -0.0655
47 | ATATATCA | 0.311
48 | AGGCCGTG | 0.092
49 | GCCCACGA | 0.019
50 | GGGGGCCA | -0.462
51 | ATCATCGC | 0.301
52 | GTGACAGA | 0.359

Row | Sequence | PBM E-score
53 | AATGACAT | 0.39
54 | GCTCGAGA | -0.143
55 | AATGAACT | -0.177
56 | GAAACCGC | -0.15
57 | CGTCCATC | 0.0706
58 | GCGACAGA | -0.0736
59 | CACGGACA | 0.162
60 | GGAAGGAC | 0.0147
61 | CAGACCAA | -0.132
62 | ATACGAAC | 0.294
63 | AATTCCAC | 0.0539
64 | TCATACGA | 0.328
65 | GATACGGC | 0.199
66 | TAAGTCTA | -0.136
67 | AAGATGAG | 0.00927
68 | CCGTGACG | 0.198
69 | CCTGCGTC | -0.22
70 | GCTACAGA | -0.126
71 | AAGTGGCT | -0.149
72 | AATTTCGC | -0.0531
73 | GTGACAAC | 0.375
74 | CAATGATA | 0.322
75 | AGAAACCT | -0.237
76 | GGGTTACC | -0.0518
77 | CGTACGAC | 0.417
78 | AAAGATCA | 0.164

Row | Sequence | PBM E-score
79 | CGTGTCAG | 0.27
80 | CAACCTAG | -0.0549
81 | GACATCAC | 0.352
82 | GGGCTATA | -0.0762
83 | CACTAATA | 0.255
84 | CCTGGCCA | -0.161
85 | GCCGTTTA | 0.102
86 | CTAGTGAA | -0.202
87 | AGATGGGG | -0.284
88 | CGGACGAC | 0.343
89 | CCGCACGA | 0.376
90 | CACGACAA | 0.25
91 | CAACGAAA | 0.23
92 | AGACGGGG | 0.0661
93 | GATTGGGA | -0.197
94 | GTCCCGAA | 0.00205
95 | CACGGACG | 0.337
96 | ACCGTGCG | 0.315
97 | TTGATAAA | 0.23
98 | AGTGACGG | 0.1
99 | TAACGAAA | 0.243
100 | CGGCAGAG | -0.193
101 | GGTCGCAA | -0.0813
102 | CGAGTCAA | -0.0144
103 | GGCGTGCA | -0.0867
104 | ACGTGATG | 0.215

Row | Sequence | PBM E-score
105 | ATCATCAC | 0.393
106 | GACGAAAC | 0.344
107 | CTTTCGTA | 0.376
108 | ATTGCACA | 0.0349
109 | AAAGAACT | 0.0334
110 | ACCCTACA | -0.153
111 | GGATGATA | 0.31
112 | CAACCTAC | -0.122
113 | ATCACGGC | 0.35
114 | CGTACACG | 0.245
115 | GCACCCAA | -0.239
116 | ATCACTTC | 0.376
117 | CCAGAGGG | -0.267
118 | CATGATCA | 0.33
119 | CAGCTTCG | 0.0552
120 | TACCAGTA | 0.0685
121 | CATAAGTC | -0.00466
122 | GTCGTTTA | 0.298
123 | ATGGCGAG | 0.0386
124 | CTCACCAG | -0.101
125 | CGTACCAA | 0.353
126 | ACATTGAA | 0.0551
127 | TGTACAAA | 0.0674
128 | CGGTATCA | 0.204
129 | CAGGCTGA | -0.188
130 | GCGAGGAA | -0.0784

Row | Sequence | PBM E-score
131 | GTTCCGGA | -0.0188
132 | AATACTAA | 0.0807
133 | GCTTACGA | -0.071
134 | TATGCGGA | 0.0153
135 | GGGACGTA | 0.159
136 | ACGGGTGG | 0.0777
137 | ATGACACA | 0.266
138 | AAGCTCTC | -0.125
139 | CATTAGTC | -0.14
140 | AATTAATA | 0.302
141 | TCAGTCCA | -0.171
142 | GATGTCAA | -0.0282
143 | GTAGTGAC | 0.35
144 | ACGTATCT | -0.0664
145 | CGTTAGTC | 0.00116
146 | CGCCGCGA | 0.0127
147 | ATTGTCAG | 0.141
148 | AAATGACG | 0.187
149 | GGATGAAA | 0.128
150 | CGCTGTCC | 0.108
151 | CACTTCGA | 0.223
152 | GCCATAGA | -0.126
153 | AGGTCGAT | 0.132
154 | CGATCACA | 0.161
155 | CCGAACTA | -0.143
156 | GGACGTAC | -0.0265

Row | Sequence | PBM E-score
157 | ACTGCGAT | -0.0827
158 | CACGAGTC | 0.0257
159 | AAGCACCC | -0.201
160 | AAGTGACT | 0.328
161 | GCTGTCAC | 0.197
162 | ATATGTCA | 0.289
163 | AAGATGAA | -0.083
164 | AAATCGTG | 0.192
165 | GCGGTTTA | -0.161
166 | TGTGACAA | 0.221
167 | CTATGCAC | 0.178
168 | CCAGTCTA | -0.227
169 | TCGTGAGA | 0.263
170 | GCGTACGA | 0.317
171 | ACTATGGA | -0.013
172 | AGCGGACT | -0.23
173 | ATCATTTG | 0.276
174 | AAATATGA | 0.0696
175 | AATGACAC | 0.227
176 | ATAATCAG | 0.0922
